Measurements published in PubChem BioAssay.

Key:
[1] = NFkB reporter suppression in cystic fibrosis bronchial cells – cell-based, uHTS hits, panel, cytotoxicity readout, dose response (AID 624344); settings: CF bronchial epithelial cells, PAF-induced NFkB reporter inhibition, with PAF, run 1; at 79 µM (top of the series) unless noted
[2] = as above; settings: CF bronchial epithelial cells, PAF-induced NFkB reporter inhibition, with PAF, run 2; at 79 µM (top of the series) unless noted

Row | Structure (SMILES) | inhibition [1] [%] | inhibition [2]
1 | CNc1ccc2ncc(-c3cccc(C(=O)N(C)C)c3)n2n1 | 111 | 106%
2 | COc1ccccc1Cn1c(=O)c2ccccc2n2c(Sc3ncnc4sccc34)nnc12 | 101 | 113%
3 | C=CC[C@@H](CC(=O)N[C@H](CO)Cc1ccccc1)C(=O)NC[C@H](OC(=O)[C@@H](CC=C)Cc1ccc(F)cc1)c1ccccc1 | 101 | 108%
4 | COc1ccc(C2=Nn3c(nnc3-c3ccccc3OC)SC2)cc1OC1CCOC1 (configuration not stated) | 92.2 | 92.2%
5 | COc1ccc(-c2ccccc2[C@H]2[C@@H]3C=CC[C@@H](C)[C@@H]3C(=O)N2Cc2ccccc2)cc1 | 102 | 108%
6 | O=C(CC12CC3CC(CC(C3)C1)C2)Nc1nncs1 | 105 | 100%
7 | c1nc(NCc2ccc3c(c2)OCO3)c2cc(-c3ccoc3)ccc2n1 | 102 | 102%
8 | CC(C)(CO)CNc1ccn2nccc2n1 | 114 | 99.8%
9 | C=C(c1ccc2nc(NC(=O)OC)[nH]c2c1)c1cccs1 | 101 | 110%
10 | Cc1ccc(S(=O)(=O)N2[C@@H](c3ccc(C(C)(C)C)cc3)C(C(=O)O)=CC[C@H]2c2ccc(C(C)C)cc2)cc1 | 65 | 115%
11 | CC(C)(C)OC(=O)NCC(=O)Oc1cc2oc(=O)cc(-c3ccccc3)c2cc1Cl | 117 | 104%
12 | CC1CCCCN1c1ncnc(N)c1[N+](=O)[O-] (configuration not stated) | 113 | 103%
13 | O=S(=O)(Nc1ccc(Cl)cc1NS(=O)(=O)c1ccccc1)c1ccccc1 | 114 | 85.8%
14 | COc1ccc(-c2cc(NC=O)c3ncc(-c4ccc(OC)c(OC)c4)n3c2)c(OC)c1 | 95.1 | 86.2%
15 | COc1ccc(-c2cn[nH]c2-c2ccc(OCc3ccccc3)cc2O)cc1 | 99.8 | 114%
16 | Cc1nc([N+](=O)[O-])c(Sc2nc3ccccc3n2C)n1Cc1ccccc1 | 101 | 115%
17 | CC1C(c2ccccc2)OCCN1C(=S)Nc1ccc(S(=O)(=O)N2CCCCC2)cc1 (configuration not stated) | 100 | 106%
18 | O=C1NCCc2c1[nH]c1c(Cl)ccc(Cl)c21 | 101 | 113%
19 | CC(C)CNC(=O)c1coc(=O)c(Br)c1 | 86 | 63.6%
20 | COc1ccc(OC)c(-c2nnc3n2N=C(c2ccc(OC)c(OC4CCOC4)c2)CS3)c1 (configuration not stated) | 103 | 107%
21 | ON=C1c2ccccc2-c2ccccc21 | 95.8 | 106%
22 | Cc1ccc(NS(=O)(=O)c2ccc(-c3cnc(C4CC4)o3)cc2)c(C)c1 | 104 | 111%

Row | Structure (SMILES) | inhibition [1] [%] | inhibition [2]
23 | COc1ccc(-c2[nH]ncc2-c2ccc3c(c2)OCCO3)c(O)c1 | 107 | 114%
24 | Nc1nc(N)nc(-c2cc([N+](=O)[O-])ccc2O)n1 | 76.3 | 66.7%
25 | CCNC(=O)C1(C)CCCN(Cc2ccc(-c3ccccc3)o2)C1 (configuration not stated) | 94 | 74.8%
26 | Cc1ccc(NC(=O)c2nc[nH]c2C(=O)NCCCNC(=O)c2[nH]cnc2C(=O)Nc2ccc(C)cc2)cc1 | 108 | 95.2%
27 | Cc1ccc(Nc2nc3nonc3[nH]c2=O)cc1Cl | 118 | 104%
28 | O=C(c1[nH]c(C(F)(F)F)nc1-c1ccccc1)N1CCN(c2c(Cl)cncc2Cl)CC1 | 103 | 96.2%
29 | C[C@]12CCC(O)CC1CCC1C2CC[C@]2(C)C(c3cc(C(F)(F)F)n[nH]3)CCC12 (some centres not stated) | 121 | 99.6%
30 | C=C1C(=O)O[C@@]23[C@H]1CC[C@@H](C)[C@@H]2CC[C@@]1(C)O[C@@H]31 | 113 | 105%
31 | Cn1c(N2CCN(C(c3ccccc3)c3ccccc3)CC2)nc2c1c(=O)[nH]c(=O)n2C | 108 | 104%
32 | O=C1Cc2c([nH]c3ccc(Br)cc23)-c2ccccc2N1 | 94.6 | 80.1%
33 | CN(C)c1ccc(C(C(=O)NC2CCCCC2)N(Cc2ccco2)C(=O)c2snc(C(N)=O)c2N)cc1 (configuration not stated) | 105 | 102%
34 | C=CCn1c(Oc2ccccc2F)nc2c1c(=O)n(C)c(=O)n2C | 95.6 | 93.3%
35 | Cc1[nH]nc2c1-c1nc3ccccc3nc1C(C)(C)C2 | 113 | 99.3%
36 | COc1ccc(-c2cn[nH]c2-c2ccc(OCc3ccc([N+](=O)[O-])cc3)cc2O)cc1 | 105 | 115%
37 | COc1cc2c(Cc3ccccc3)cncc2cc1O | 107 | 96.3%
38 | O=S1(=O)CCC(NC(=S)SCCOc2ccccc2)C1 (configuration not stated) | 99.3 | 108%
39 | C=C1C(=O)O[C@H]2C[C@H]1[C@@H](OC(C)=O)C/C(C)=C/CC/C(C)=C\CC[C@]2(C)O | 107 | 97.5%
40 | CC(C)C[C@@H](CN1CCCC1CN1C(=S)NC[C@@H]1Cc1ccc(O)cc1)N1C[C@H](Cc2ccc(O)cc2)N(CC2CCCCC2)C1=S (some centres not stated) | 102 | 107%
41 | Cc1ccc2c(c1)C(=O)C(=O)N2Cc1ccc(Br)cc1 | 106 | 113%
42 | O=C1CC(=O)OC(c2ccc([N+](=O)[O-])cc2)O1 | 101 | 94.3%
43 | COc1ccc(/C=C/C(=O)c2cc(F)ccc2OC(=O)c2ccccc2C)cc1OC | 4.66 | 90.3%
44 | O=c1cc(-c2ccccc2Cl)oc2c([N+](=O)[O-])c(O)cc(O)c12 | 101 | 109%

Row | Structure (SMILES) | inhibition [1] [%] | inhibition [2]
45 | CCCCN(c1ccccc1)c1ncnc(N)c1[N+](=O)[O-] | 97.4 | 101%
46 | COc1ccc(-n2c(C)c(C(C)=O)c3cc(O)ccc32)cc1 | 117 | 95.2%
47 | COCCNc1nc(Oc2cncc(Cl)c2)c2sccc2n1 | 100 | 115%
48 | CC(=O)Nc1ccc(-c2ccnc3c2CC(C(=O)NCc2ccco2)O3)cc1 (configuration not stated) | 70 | 78%
49 | Cc1c(Cl)cccc1NC(=O)COC(=O)c1c2c(nc3ccccc13)CCN(Cc1ccccc1)C2 | 72.2 | 97.3%
50 | O=C(/C=C/c1cccc([N+](=O)[O-])c1)NC(=S)Nc1ccc(CN2CCOCC2)cc1 | 100 | 112%
51 | COc1ccc(Nc2nc(-c3cccs3)nc3ccccc23)cc1S(=O)(=O)N1CCOCC1 | 104 | 102%
52 | Cn1cccc1C(=O)NC(=O)COC(=O)c1ccc(S(C)(=O)=O)c([N+](=O)[O-])c1 | 92.6 | 98.1%
53 | O=C(c1nnsc1S(=O)c1ccc(Cl)cc1)N1CCOCC1 (configuration not stated) | 95.6 | 110% [at 19.8 µM]
54 | Cc1ccnc(NC(=O)CSc2cc(=O)n(C)c3ccccc23)c1 | 103 | 110%
55 | O=C(N/N=C/c1ccccc1Cl)c1[nH]c2ccc(Br)cc2c1-c1ccccc1 | 105 | 109%
56 | NC(=O)c1nsc(C(=O)N(c2ccccc2)C(C(=O)NCc2ccc(F)cc2)c2ccc(O)cc2)c1N (configuration not stated) | 102 | 108%
57 | CN(c1ncnc(N)c1[N+](=O)[O-])C1CCCCC1 | 115 | 102%
58 | COc1ccc(-c2cn[nH]c2-c2ccc(OCc3ccccc3F)cc2O)cc1OC | 113 | 98.3%
59 | O=C(Nc1ccccc1N1CCOCC1)c1cc(-c2ccco2)nc2ccccc12 | 102 | 95.6%
60 | O=C(c1cncc(Br)c1)N1CCc2ccccc2C1 | 92.5 | 80.2%
61 | Cc1nc(N2CCC(C(N)=O)CC2)c2c(-c3cccs3)csc2n1 | 97.5 | 93.8%
62 | COC(=O)N1C(=O)[C@@](c2ccccc2)(C(C)C)N1C(=O)OC | 107 | 104%
63 | O=C(CCl)N(Cc1cc(=O)[nH]c2ccccc12)c1ccccc1 | 68.3 | 83.6%
64 | C[C@H](O)[C@@H]1CN2CCc3c([nH]c4ccc(-c5ccc6c(c5)OCO6)cc34)[C@@H]2C[C@@H]1N(C)C(=O)Nc1ccc(F)cc1 | 99.8 | 107%
65 | CCOC(=O)c1c(-c2ccc(C)cc2)csc1NC(=O)c1ccc(N2C(=O)CCC2=O)cc1 | 30.1 | 81.4%
66 | Cc1ccc(S(=O)(=O)CC(CN2CCCCC2)N2CCCCC2)cc1 (configuration not stated) | 102 | 109%

Row | Structure (SMILES) | inhibition [1] [%] | inhibition [2]
67 | CCCc1nnc(NC(=O)c2nc(S(=O)(=O)Cc3ccc(C)cc3)ncc2Cl)s1 | 89 | 86.5%
68 | CC1(C)CC(=O)C(C2C3=C(CC(C)(C)CC3=O)Oc3c(Br)cc(Br)cc32)=C(O)C1 (configuration not stated) | 104 | 111%
69 | CC1=C(/C=C/C(C)=C/C=C/C(C)=C\C(=O)O)C(C)(C)CCC1 | 100 | 71.7%
70 | O=C(NCc1ccccc1)C1=C[C@H](c2csc3ccccc23)C[C@H](OCc2ccc(CO)cc2)O1 | 72 | 52.1%
71 | CC(=O)Nc1ccc(S(=O)(=O)N2c3ccccc3C(C)=CC2(C)C)cc1 | 93.9 | 56.4%
72 | COc1ccc(C(=O)N[C@H](C(=O)Nc2nc3ccccc3[nH]2)C(C)C)cc1 | 99.8 | 102%
73 | CC(=O)Nc1ccc(Nc2nc(-c3sc(NC(C)=O)nc3C)cs2)cc1 | 103 | 110%
74 | CCCC1/C(=N/O)CC(c2ccccc2)NC1c1ccccc1 (configuration not stated) | 106 | 98.7%
75 | CCCCN(CCCC)c1ncnc2nc[nH]c12 | 102 | 118%
76 | Cc1cccc(C(=O)N2[C@@H](C(C)C)COc3cc(Br)ccc3S2(=O)=O)c1 | 102 | 93.6%
77 | Nc1ncc(-c2ccccc2)c(-c2ccc(O)cc2O)n1 | 100 | 112%
78 | O=S(=O)(c1cccc2cnccc12)N1CCCNCC1 | 116 | 105%
79 | C=C1C(=O)C23C(O)C1CCC2C12COC3(O)C(O)C1C(C)(C)CCC2O (configuration not stated) | 87.7 | 76.9%
80 | Cc1cc(N2C(=O)C(O)=C(C(=O)c3ccc(C)o3)C2c2cccc(Oc3ccccc3)c2)no1 (configuration not stated) | 64 | 82.8%
81 | COc1ccc(COC(=O)C2=C(C)NC(=O)NC2c2ccc(OC)cc2)cc1 (configuration not stated) | 76.8 | 78%
82 | O=C(c1nnsc1S(=O)(=O)c1ccc(Cl)cc1)N1CCOCC1 | 96 | 85.4%
83 | Cc1ccc(S(=O)(=O)/N=C(\CCl)N2CCOCC2)cc1 | 110 | 102%
84 | COc1cc2oc(=O)cc(-c3ccc(-c4ccc(N(C)C)cc4)cc3)c2c(OC)c1OC | 54.9 | 69.4%
85 | Cc1ccc(S(=O)(=O)Nc2nc3ccccc3nc2Nc2cccc(S(=O)(=O)N3CCCC3)c2)cc1 | 94.9 | 103%
86 | COc1ccc(-n2cc(-c3ccccc3)c3c(N4CC(C)OC(C)C4)ncnc32)cc1 (configuration not stated) | 102 | 102%
